Measurements: the supplement of paper PMC10646978
± gives the standard deviation.

What was measured:
Settings in all cases: modulator concentration 10 µM
[1] = tested on: RAW-Dual (murine macrophage reporter line); test: NF-kB reporter (SEAP) activity fold change vs agonist alone; higher = enhanced NF-kB activity
How it was run: (§1)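 RAW-Dual murine macrophage reporter cells were plated at 50 000 per well in 384-well plates, pin-transferred compound to 10 μM final, and pre-incubated for 1 hour at 37 °C before a PRR agonist was added and the cells incubated overnight. NF-κB activity was read from supernatant SEAP with QUANTI-Blue at 620 nm absorbance, and IRF activity from Lucia luciferase with QUANTI-Luc by luminescence. Each signal was expressed as fold change by dividing by the mean agonist-only control on the same plate. Two replicate plates were averaged, with errors obtained by propagation.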

[2] = tested on: RAW-Dual (murine macrophage reporter line); test: IRF reporter (Lucia luciferase) activity fold change vs agonist alone; higher = enhanced IRF activity
How it was run: as §1

[3] = tested on: RAW-Dual (murine macrophage reporter line); test: viability score (confluency relative to resting cells, overnight) (fraction); higher = more viable, active = viable (0.7 or more)
How it was run: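 Compound was added at a final 10 μM to RAW-Dual macrophages in 384-well plates and left overnight. Confluency was imaged with IncuCyte, and two masks were generated in IncuCyte software over all imaged wells. Each viability score is confluency relative to resting cells, and a compound met the cutoff only when both masks were above 70% of resting cells.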

[4] = agonist: CpG ODN 1826 0.5 ug/mL

| SMILES | NF-kB reporter [1, 4] | NF-kB reporter ([1]; agonist: LPS 0.1 ug/mL) | NF-kB reporter ([1]; agonist: MPLA […]) | IRF reporter ([2]; agonist: 3'3'-cGAMP 10 ug/mL) | IRF reporter ([2]; agonist: LPS 0.1 ug/mL) | IRF reporter ([2]; agonist: MPLA […]) | viability score [3] |
| --- | --- | --- | --- | --- | --- | --- | --- |
| Cc1cc(C(=O)N2CCC(Oc3cccc4cccnc34)CC2)n(C)n1 | 0.994 ± 0.3 | 1.08 ± 0.054 | 1.07 ± 0.081 | 0.942 ± 0.035 | 1.03 ± 0.11 | 1.13 ± 0.18 | 0.536 (inactive) |
| O=C(CC1(Cc2ccc(I)cc2)C(=O)c2ccccc2C1=O)c1ccccc1 | 0.803 ± 0.073 | 0.876 ± 0.046 | 1.02 ± 0.091 | 0.953 ± 0.044 | 1.42 ± 0.12 | 1.59 ± 0.17 | 0.996 (active) |
| Cc1cc2nc3sc(=Cc4ccccc4OCc4ccc(Cl)cc4Cl)c(=O)n3c2cc1C | 0.975 ± 0.088 | 1.07 ± 0.069 | 0.962 ± 0.072 | 0.99 ± 0.034 | 1.47 ± 0.18 | 1.14 ± 0.12 | 0.999 (active) |
| O=C(NN=Cc1c(O)ccc2ccccc12)c1ccccc1 | 1.48 ± 0.12 | 1.19 ± 0.08 | 1.12 ± 0.054 | 0.752 ± 0.11 | 1.23 ± 0.077 | 1.14 ± 0.12 | 0.979 (active) |
| O=C(O)c1ccc(NCn2nnc3ccccc32)cc1 | 1.05 ± 0.1 | 0.928 ± 0.12 | 1.03 ± 0.097 | 1 ± 0.032 | 1.37 ± 0.27 | 1.51 ± 0.23 | 1 (active) |
| CCOc1ccc(NC(=O)N2C3C=CCC2CC3)cc1 (configuration not stated) | 1.09 ± 0.42 | 0.941 ± 0.055 | 1.04 ± 0.075 | 0.943 ± 0.054 | 0.921 ± 0.13 | 1.1 ± 0.1 | 0.814 (active) |
| Cl.Nc1c2c(nc3ccccc13)CCCC2 | 0.172 ± 0.048 | 0.751 ± 0.041 | 0.918 ± 0.06 | 0.616 ± 0.024 | 0.806 ± 0.25 | 0.837 ± 0.12 | 0.995 (active) |
| O=C(NC1CC(=O)N(c2ccc(F)cc2)C1)c1ccc(Cl)cc1 (configuration not stated) | 1.06 ± 0.054 | 1.11 ± 0.088 | 0.877 ± 0.039 | 0.944 ± 0.064 | 1.24 ± 0.11 | 1.2 ± 0.3 | 0.991 (active) |
| O=C1c2ccccc2C(=O)C1c1ccccn1 | 0.912 ± 0.069 | 1.08 ± 0.087 | 0.993 ± 0.021 | 0.897 ± 0.055 | 0.976 ± 0.075 | 0.95 ± 0.091 | 0.987 (active) |
| NN=C1CCCc2c1[nH]c1ccc(Cl)cc21 | 1.07 ± 0.11 | 1.04 ± 0.081 | 1.05 ± 0.056 | 0.505 ± 0.13 | 0.95 ± 0.076 | 0.873 ± 0.12 | 0.99 (active) |
| O=[N+]([O-])c1ccc(Cl)c(C=Nc2cccc3c(N=Cc4cc([N+](=O)[O-])ccc4Cl)cccc23)c1 | 0.841 ± 0.047 | 1.07 ± 0.078 | 0.988 ± 0.086 | 0.816 ± 0.05 | 1.56 ± 0.1 | 1.26 ± 0.13 | 1 (active) |
| C#CCN[C@@H]1CCc2ccccc21.CS(=O)(=O)O | 0.992 ± 0.1 | 1.03 ± 0.12 | 1.03 ± 0.031 | 0.933 ± 0.087 | 0.913 ± 0.03 | 0.849 ± 0.1 | 0.996 (active) |
| COCCNCCOc1ccccc1C(C)C | 0.767 ± 0.12 | 1.03 ± 0.084 | 0.899 ± 0.069 | 0.895 ± 0.031 | 1.32 ± 0.26 | 1.26 ± 0.18 | 0.554 (inactive) |
| O=c1n(CCCN2CCN(c3cccc(Cl)c3)CC2)nc2ccccn12 [Prestw-292] | 0.813 ± 0.062 | 0.912 ± 0.067 | 0.899 ± 0.089 | 0.932 ± 0.041 | 1.19 ± 0.14 | 1.19 ± 0.24 | 1.06 (active) |
| Clc1ccc(C=NN2CCN(C(c3ccccc3)c3ccccc3)CC2)cc1 | 1.06 ± 0.087 | 1.02 ± 0.087 | 0.928 ± 0.025 | 1.02 ± 0.051 | 1.05 ± 0.049 | 0.962 ± 0.1 | 0.996 (active) |
| O=C(OCCN1CCOCC1)c1ccc(O)cc1O | 1.21 ± 0.12 | 1.06 ± 0.1 | 1.06 ± 0.056 | 1.05 ± 0.14 | 0.972 ± 0.044 | 0.856 ± 0.076 | 0.999 (active) |
| COc1cccc2c1C(=O)c1c(O)c3c(c(O)c1C2=O)C[C@@](O)(C(=O)CO)C[C@@H]3O[C@H]1C[C@H](N)[C@@H](O)[C@H](C)O1.Cl | 0.114 ± 0.0074 | 0.0523 ± 0.0041 | 0.0992 ± 0.0043 | 0.0174 ± 0.0046 | 0.0179 ± 0.0063 | 0.0142 ± 0.0068 | 0.105 (inactive) |
| Cc1ccc(CC(=O)N2CCNC(=O)C2(C)C)cc1C | 1.08 ± 0.11 | 1.07 ± 0.1 | 0.989 ± 0.031 | 0.865 ± 0.042 | 0.941 ± 0.044 | 0.87 ± 0.085 | 0.999 (active) |
| CCOC(=O)C1=CC2(CC)CCCN3CCc4c(n1c1ccccc41)C32 (configuration not stated) | 0.79 ± 0.061 | 0.928 ± 0.078 | 0.915 ± 0.09 | 0.963 ± 0.032 | 1.3 ± 0.13 | 1.4 ± 0.21 | 1.03 (active) |
| Nc1ncnc2c1ncn2[C@@H]1O[C@H](CO)[C@@H](O)[C@H]1O | 1.03 ± 0.08 | 1.13 ± 0.079 | 1.17 ± 0.11 | 1.22 ± 0.25 | 0.879 ± 0.03 | 0.852 ± 0.11 | 1 (active) |
| O=C1NC(=O)c2c1cc1ccccc1c2-c1ccccc1 | 0.996 ± 0.18 | 0.979 ± 0.077 | 0.952 ± 0.15 | 0.887 ± 0.031 | 1.2 ± 0.2 | 1.35 ± 0.3 | 0.998 (active) |
| O=c1oc2c(O)c(O)cc3c(=O)oc4c(O)c(O)cc1c4c23 | 1.05 ± 0.32 | 0.944 ± 0.051 | 0.963 ± 0.1 | 0.85 ± 0.055 | 1.11 ± 0.12 | 1.1 ± 0.22 | 0.997 (active) |
| O=C(c1ccc(Cl)cc1)N(c1ccccc1)C1C=CS(=O)(=O)C1 (configuration not stated) | 0.99 ± 0.056 | 0.83 ± 0.051 | 0.823 ± 0.049 | 0.814 ± 0.031 | 1.1 ± 0.14 | 1.08 ± 0.2 | 0.981 (active) |
| Cc1c(OCC(=O)OC(C)C)ccc2c3c(c(=O)oc12)CCCC3 | 0.794 ± 0.063 | 0.883 ± 0.14 | 1.21 ± 0.12 | 0.949 ± 0.086 | 1.49 ± 0.095 | 1.71 ± 0.24 | 1.01 (active) |
| CC1CC(=O)C2=C(C1)OC(N)=C(C#N)C2c1ccc(F)cc1 (configuration not stated) | 0.894 ± 0.09 | 1.01 ± 0.1 | 0.935 ± 0.066 | 0.874 ± 0.053 | 1.08 ± 0.077 | 1.13 ± 0.2 | 0.982 (active) |
| O=C(NC1CCC(F)(F)CC1)c1cc(Br)cs1 | 1.13 ± 0.064 | 0.996 ± 0.075 | 0.984 ± 0.04 | 0.833 ± 0.051 | 1.04 ± 0.052 | 1.03 ± 0.15 | 0.999 (active) |
